According to PubChem BioAssay AID1159580 (chemical genetic matrix, 2015):
About 2,000 (36%) of roughly 5,500 compounds were called active. Inconclusive results (about 18%) are left out. Cut-off read from the data, not from the text of the source: active = normalized growth mostly below about 0.91 (no sharp cut-off); inconclusive = no clear call, values can overlap the other calls; inactive = mostly above about 0.92. The list shows a part of the results.

Assay: chemical genetic growth profiling, strain panel (AID 1159580);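 note: tested at 20 µM; growth read once vehicle control cultures reached saturation at 30 °C; 1 = growth at the plate median or of vehicle wells; lower values mean less growth of the strain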
Conditions: S. cerevisiae deletion strains, growth OD
[1] = locus YHR030C, strain SLT2, active compounds read low
[2] = locus YHR079C, strain IRE1, active compounds read low
[3] = locus YJL095W, strain BCK1, active compounds read low
[4] = locus YJR066W, strain TOR1, active compounds read low
[5] = locus YLR113W, strain HOG1, active compounds read low
[6] = locus YNL183C, strain NPR1, active compounds read low
[7] = locus YOR231W, strain MKK1, active compounds read low
[8] = locus YPL256C, strain CLN2, active compounds read low

Measured: normalized growth

COc1cccc([C@]2(O)CCCC[C@H]2CN(C)C)c1
inactive: locus YAL021C, strain ccr4, active compounds read low 0.964 | locus YAL026C, strain drs2, active compounds read low 0.968 | locus YAL030W, strain snc1, active compounds read low 0.947 | locus YBL061C, strain skt5, active compounds read low 0.968 | locus YBR009C, strain hhf1, active compounds read low 0.965 | locus YBR023C, strain chs3, active compounds read low 0.977 | locus YBR171W, strain sec66, active compounds read low 0.962 | locus YBR231C, strain swc5, active compounds read low 0.99 | locus YBR279W, strain paf1, active compounds read low 0.975 | locus YCL011C, strain gbp2, active compounds read low 0.972 | locus YCL016C, strain dcc1, active compounds read low 0.973 | locus YCL061C, strain MRC1, active compounds read low 0.987 | locus YCL069W, strain vba3, active compounds read low 0.967 | locus YCR088W, strain abp1, active compounds read low 0.973 | locus YDL005C, strain med2, active compounds read low 0.965 | locus YDL040C, strain nat1, active compounds read low 0.978 | locus YDR001C, strain nth1, active compounds read low 0.963 | locus YDR069C, strain doa4, active compounds read low 0.958 | locus YDR137W, strain rgp1, active compounds read low 0.942 | locus YDR159W, strain sac3, active compounds read low 0.932 | locus YDR195W, strain ref2 0.956 | locus YDR297W, strain sur2, active compounds read low 0.966 | locus YDR334W, strain swr1, active compounds read low 0.928 | locus YDR335W, strain msn5, active compounds read low 0.958 | locus YDR392W, strain spt3, active compounds read low 0.973 | locus YEL003W, strain gim4, active compounds read low 0.971 | locus YEL037C, strain rad23, active compounds read low 0.982 | locus YEL061C, strain CIN8 (second series), active compounds read low 0.968 | locus YER015W, strain faa2, active compounds read low 0.973 | locus YER016W, strain bim1, active compounds read low 0.978 | locus YER111C, strain swi4, active compounds read low 0.974 | locus YER155C, strain BEM2 (second series), active compounds read low 0.97 | locus YFR010W, strain ubp6, active compounds read low 0.955 | locus YGL167C, strain pmr1, active compounds read low 0.967 | locus YGL173C, strain kem1, active compounds read low 0.952 | locus YGL227W, strain vid30, active compounds read low 0.963 | locus YGL240W, strain doc1, active compounds read low 0.947 | locus YGL253W, strain hxk2, active compounds read low 0.988 | locus YHR013C, strain ard1, active compounds read low 0.937 | locus YHR027C, strain rpn1, active compounds read low 0.959 | [1] 0.969 | [2] 0.963 | locus YHR142W, strain chs7, active compounds read low 0.951 | locus YJL092W, strain hpr5, active compounds read low 0.982 | locus YJL095W, strain BCK1 (second series), active compounds read low 0.962 | [3] 1.01 | locus YJL115W, strain asf1, active compounds read low 0.956 | locus YJL129C, strain trk1, active compounds read low 0.983 | locus YJL154C, strain vps35, active compounds read low 0.959 | locus YJL164C, strain tpk1, active compounds read low 0.981 | locus YJL166W, strain qcr8, active compounds read low 0.968 | locus YJL187C, strain SWE1, active compounds read low 0.973 | [4] 0.935 | locus YKL160W, strain elf1, active compounds read low 0.981 | locus YKR026C, strain gcn3, active compounds read low 0.977 | locus YKR091W, strain srl3, active compounds read low 0.98 | locus YLL001W, strain dnm1, active compounds read low 0.981 | locus YLL026W, active compounds read low 0.949 | locus YLL041C, strain sdh2, active compounds read low 0.971 | locus YLR027C, strain aat2, active compounds read low 0.944 | [5] 0.981 | locus YLR221C, strain rsa3, active compounds read low 0.971 | locus YLR258W, strain gsy2, active compounds read low 0.971 | locus YLR262C, strain YPT6 (second series), active compounds read low 0.962 | locus YLR320W, strain mms22, active compounds read low 0.964 | locus YLR342W, strain FKS1, active compounds read low 0.99 | locus YLR357W, strain rsc2, active compounds read low 0.997 | locus YLR370C, strain arc18, active compounds read low 0.974 | locus YLR384C, strain iki3, active compounds read low 0.974 | locus YML120C, strain ndi1, active compounds read low 0.979 | locus YMR058W, strain fet3, active compounds read low 0.978 | locus YMR125W, strain sto1, active compounds read low 0.963 | locus YMR129W, active compounds read low 0.987 | locus YMR205C, strain PFK2, active compounds read low 0.961 | locus YMR231W, strain pep5, active compounds read low 0.967 | locus YNL071W, strain lat1, active compounds read low 0.98 | [6] 0.941 | locus YNL209W, strain ssb2, active compounds read low 0.966 | locus YNL248C, strain rpa49, active compounds read low 0.989 | locus YNL322C, strain KRE1 (second series), active compounds read low 0.97 | locus YNR049C, strain mso1, active compounds read low 0.969 | locus YOR001W, strain rrp6, active compounds read low 0.968 | locus YOR070C, strain gyp1, active compounds read low 0.978 | locus YOR080W, strain dia2, active compounds read low 0.969 | locus YOR083W, strain WHI5, active compounds read low 0.968 | locus YOR106W, strain vam3, active compounds read low 0.969 | [7] 0.96 | locus YOR265W, strain rbl2, active compounds read low 0.978 | locus YOR270C, strain vph1, active compounds read low 0.945 | locus YOR290C, strain snf2, active compounds read low 0.966 | locus YPL051W, strain arl3, active compounds read low 0.987 | locus YPL078C, strain atp4, active compounds read low 0.968 | locus YPL106C, strain sse1, active compounds read low 0.916 | locus YPL240C, strain hsp82, active compounds read low 0.974 | [8] 0.978

N#C/C(=C\c1ccccc1Sc1ccc(Cl)cc1)S(=O)(=O)c1ccccn1
inactive: locus YAR019C, strain CDC15, active compounds read low 0.972 | locus YBL105C, strain PKC1, active compounds read low 0.968 | locus YBR135W, strain CKS1, active compounds read low 0.957 | locus YBR136W, strain MEC1, active compounds read low 0.966 | locus YBR160W, strain CDC28, active compounds read low 0.973 | locus YDL017W, strain CDC7, active compounds read low 0.982 | locus YDL028C, strain MPS1, active compounds read low 0.971 | locus YDL101C, strain DUN1, active compounds read low 0.963 | locus YDL108W, strain KIN28, active compounds read low 0.962 | locus YDL132W, strain cdc53, active compounds read low 0.959 | locus YDL214C, strain PRR2, active compounds read low 0.901 | locus YDR052C, strain DBF4, active compounds read low 0.98 | locus YDR054C, strain cdc34, active compounds read low 0.969 | locus YDR226W, strain ADK1, active compounds read low 0.968 | locus YDR477W, strain SNF1, active compounds read low 0.873 | locus YER123W, strain YCK3, active compounds read low 0.88 | locus YER133W, strain GLC7, active compounds read low 0.909 | locus YFL009W, strain cdc4, active compounds read low 0.967 | locus YFL029C, strain CAK1, active compounds read low 0.968 | locus YFR003C, strain YPI1, active compounds read low 0.97 | locus YFR019W, strain FAB1, active compounds read low 0.926 | locus YFR028C, strain CDC14, active compounds read low 0.962 | locus YGR040W, strain KSS1, active compounds read low 0.871 | locus YGR052W, strain FMP48, active compounds read low 0.883 | locus YGR092W, strain DBF2, active compounds read low 0.772 | [1] 0.858 | [2] 0.956 | locus YHR082C, strain KSP1, active compounds read low 0.939 | locus YHR205W, strain SCH9, active compounds read low 0.872 | locus YIL147C, strain SLN1, active compounds read low 0.97 | [3] 0.875 | locus YJL128C, strain PBS2, active compounds read low 0.925 | locus YJL157C, strain FAR1, active compounds read low 0.897 | locus YJR016C, strain ILV3, active compounds read low 0.971 | locus YJR066W, strain TOR1 (second series), active compounds read low 0.883 | [4] 0.938 | locus YKL048C, strain ELM1, active compounds read low 0.852 | locus YKL067W, strain YNK1, active compounds read low 0.9 | locus YKL101W, strain HSL1, active compounds read low 0.875 | locus YKL193C, strain SDS22, active compounds read low 0.961 | locus YKL203C, strain TOR2, active compounds read low 0.936 | locus YLR133W, strain CKI1, active compounds read low 0.889 | locus YLR403W, strain SFP1, active compounds read low 0.802 | locus YML070W, strain DAK1, active compounds read low 0.886 | locus YMR001C, strain CDC5, active compounds read low 0.964 | locus YMR205C, strain PFK2 (second series), active compounds read low 0.908 | locus YMR277W, strain FCP1, active compounds read low 0.963 | locus YNL006W, strain LST8, active compounds read low 0.959 | locus YNL020C, strain ARK1, active compounds read low 0.891 | locus YNL161W, strain CBK1, active compounds read low 0.968 | [6] 0.934 | locus YNL207W, strain RIO2, active compounds read low 0.968 | locus YNL222W, strain SSU72, active compounds read low 0.959 | locus YNL307C, strain MCK1 (second series), active compounds read low 0.877 | locus YOL078W, strain AVO1, active compounds read low 0.955 | locus YOL136C, strain PFK27, active compounds read low 0.846 | locus YOR061W, strain CKA2, active compounds read low 0.851 | locus YOR119C, strain RIO1, active compounds read low 0.939 | [7] 0.893 | locus YOR329C, strain SCD5, active compounds read low 0.969 | locus YPL031C, strain PHO85, active compounds read low 0.868 | locus YPL153C, strain RAD53, active compounds read low 0.904 | locus YPL204W, strain HRR25, active compounds read low 0.83 | locus YPL209C, strain IPL1, active compounds read low 0.968 | [8] 0.926 | locus YPR025C, strain CCL1, active compounds read low 0.961 | locus YPR106W, strain ISR1, active compounds read low 0.973 | locus YPR111W, strain DBF20, active compounds read low 0.942 | strain NNK1, active compounds read low 0.964 | strain TSCII, active compounds read low 0.956
active: [5] 0.821
